From PubChem BioAssay (NCI)
The panel holds about 83,000 compounds, 20% with a hit somewhere; the sample as a whole holds those more often.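 Step 1: grow cells in 96-well plates. Step 2: add test compound at a single concentration. Step 3: incubate 48 h. Step 4: record percent growth.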 A number with no mark means an inactive call. Calls of active or inactive are those of the source. The calls were made as follows: active = growth percent below 10; inactive = the rest.

system: MDA-MB-468 breast; assay: NCI-60 one-dose screen, 48 h (100 = growth as untreated, 0 = no growth, -100 = all killed); conditions: 10 µM unless noted

Question: With `CCN1CCN(C(=O)[C@]23CCC(C)(C)C[C@@H]2C2=CC[C@@H]4[C@@]5(C)C/C(=C/c6cccnc6)C(=O)C(C)(C)[C@@H]5CC[C@@]4(C)[C@]2(C)CC3)CC1` as the molecule, how does the growth read?
Answer: Its growth is -6.42% (active).

Question: How did the growth turn out when `Cc1ccc(C(=O)CC(=O)C(F)(F)C(F)(F)C(F)(F)F)s1` was run?
Answer: The growth was 102%.

Question: Which growth does the source give for `C[n+]1c2ccccc2c(Nc2ccc(NS(=O)(=O)CCCCN=C(N)N)cc2)c2ccc(N)cc21` here?
Answer: Its growth is 39%.
